Reference: PubChem BioAssay (EPA / NIEHS)
Where “and” joins values, the source holds several entries; their conditions need not be identical. Equal entries are not always repeated. Inconclusive results are not listed. Calls of active or inactive are those of the source. The calls were made as follows, unless noted: active = hit-call score of the fitted dose curve at least 0.9, where 1 is the maximum; inactive = score below 0.9.

Assays:
[1] = target: Retinoic acid receptor RXR-alpha (Homo sapiens) (UniProt P19793); assay: OT_NURR1_NURR1RXRa_1440: Odyssey Thera (OT) 24-hour HEK293T Protein Complementation Assay for Nurr1/retinoid X receptor (RXR) (AID 2283386; active = hit-call score of the fitted dose curve at least 0.9, where 1 is the maximum)
Retinoic acid receptor RXR-alpha (Homo sapiens), sequence (P19793 whole entry, looked up, the tested form may be a part): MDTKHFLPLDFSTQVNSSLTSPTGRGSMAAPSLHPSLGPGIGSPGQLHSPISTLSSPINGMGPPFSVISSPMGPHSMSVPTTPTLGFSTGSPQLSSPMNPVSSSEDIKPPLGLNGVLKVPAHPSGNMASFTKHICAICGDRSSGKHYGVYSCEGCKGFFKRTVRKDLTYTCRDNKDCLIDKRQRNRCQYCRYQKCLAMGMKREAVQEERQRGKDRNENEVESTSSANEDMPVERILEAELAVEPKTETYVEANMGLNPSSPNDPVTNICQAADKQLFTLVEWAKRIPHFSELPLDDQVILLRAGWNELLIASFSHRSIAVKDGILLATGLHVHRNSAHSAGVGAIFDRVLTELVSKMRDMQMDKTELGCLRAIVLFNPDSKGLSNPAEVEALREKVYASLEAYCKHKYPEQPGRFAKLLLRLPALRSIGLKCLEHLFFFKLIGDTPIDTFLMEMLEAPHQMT
In short: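 Cell-based binding reporter: HEK293T cells, 24 h exposure, fluorescence-detected fragment complementation, DMSO as baseline.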

[2] = target: Peroxisome proliferator-activated receptor gamma (Homo sapiens) (UniProt P37231); assay: OT_PPARg_PPARgSRC1_0480: Odyssey Thera (OT) 8-hour Protein-Complementation Assay for Peroxisome Proliferator-activated Receptor Gamma / SRC-1 Co-activator (AID 2283387; active = hit-call score of the fitted dose curve at least 0.9, where 1 is the maximum;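 also: nuclear to cytoplasmic split Venus YFP fluorescence ratio reporting PPARg SRC-1 interaction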)
Peroxisome proliferator-activated receptor gamma (Homo sapiens), sequence (P37231 whole entry, looked up, the tested form may be a part): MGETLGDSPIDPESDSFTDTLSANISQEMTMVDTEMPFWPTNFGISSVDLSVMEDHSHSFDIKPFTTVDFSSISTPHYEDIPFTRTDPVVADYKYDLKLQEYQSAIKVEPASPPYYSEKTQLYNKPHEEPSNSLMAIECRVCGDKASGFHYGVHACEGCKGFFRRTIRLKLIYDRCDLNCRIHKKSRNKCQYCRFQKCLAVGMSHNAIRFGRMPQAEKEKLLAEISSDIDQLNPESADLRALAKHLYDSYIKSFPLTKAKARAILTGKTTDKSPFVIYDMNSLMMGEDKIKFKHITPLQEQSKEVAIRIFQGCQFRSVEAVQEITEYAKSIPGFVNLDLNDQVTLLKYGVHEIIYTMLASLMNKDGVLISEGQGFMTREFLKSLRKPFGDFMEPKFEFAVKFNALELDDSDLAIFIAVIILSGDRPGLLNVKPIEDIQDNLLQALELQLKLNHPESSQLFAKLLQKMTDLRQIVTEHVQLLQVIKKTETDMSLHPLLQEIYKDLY
In short: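 Read-out: 488 nm N/C fluorescence ratio from complemented Venus YFP fragments, ≥350 cells per image, gain-of-signal fitted against DMSO baseline. Fusions of PPARg/SRC-1 with IFP1/IFP2 expressed transiently in HEK293T; compounds applied 8 h.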

[3] = target: Peroxisome proliferator-activated receptor gamma (Homo sapiens) (UniProt P37231); assay: OT_PPARg_PPARgSRC1_1440: Odyssey Thera (OT) 24-hour Protein-Complementation Assay for Peroxisome Proliferator-activated Receptor Gamma/ SRC-1 Co-activator (AID 2283388; active = hit-call score of the fitted dose curve at least 0.9, where 1 is the maximum;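 also: nuclear to cytoplasmic ratio of reconstituted Venus YFP fluorescence in fixed imaged cells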)
In short: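 Transient HEK293T, YFP fragments 1-158/159-239 (mutant IFP1/IFP2) fused to PPARg/SRC-1; 24 h dosing; fix 4% formaldehyde, Draq5; Opera imaging 488/635 nm; N/C ratio, gain vs DMSO.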

[4] = read-out: Tumor necrosis factor receptor superfamily member 6 (Homo sapiens) (UniProt P25445); assay: LTEA_HepaRG_FAS: Life Technologies and Expression Analysis (LTEA) Assay for Fas cell surface death receptor (FAS) using HepaRG (AID 2283447); details: mRNA level, 48 h; actives raise or lower the signal
In short: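 FAS transcript level was measured by TaqMan qRT-PCR against three housekeeping genes after 48 h chemical exposure. Cells were HepaRG, 0.5% DMSO vehicle, with a top concentration of 100 uM and half-log dilutions over eight points, in duplicate.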

[5] = read-out: Fatty acid synthase (Homo sapiens) (UniProt P49327); assay: LTEA_HepaRG_FASN: Life Technologies and Expression Analysis (LTEA) Assay for Fatty Acid Synthase (FASN) using HepaRG (AID 2283448); details: mRNA level, 48 h; actives raise or lower the signal;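 as to AC50: differentiated human HepaRG liver cells in serum-free induction medium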
In short: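 In human HepaRG cultures, 48 h chemical exposure (up to 100 uM, 0.5% DMSO) preceded TaqMan qRT-PCR of FASN.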

[6] = read-out: Cyclin D2 (CCND2), CCND2 (gene 894); assay: LTEA_HepaRG_CCND2: Life Technologies and Expression Analysis (LTEA) Assay for Cyclin D2 (CCND2) using HepaRG (AID 2283449); details: mRNA level, 48 h; actives raise or lower the signal
In short: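 CCND2 transcript levels, quantified by qRT-PCR and normalised to three housekeeping genes, were fitted bidirectionally against 0.5% DMSO. HepaRG cultures were dosed 48 h in duplicate with an 8-point half-log series up to 100 uM.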

[7] = read-out: Cyclin Dependent Kinase Inhibitor 1A (CDKN1A), CDKN1A (gene 1026); assay: LTEA_HepaRG_CDKN1A: Life Technologies and Expression Analysis (LTEA) Assay for Cyclin Dependent Kinase Inhibitor 1A (CDKN1A) using HepaRG (AID 2283450); details: mRNA level, 48 h; actives raise or lower the signal
In short: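 Cryopreserved HepaRG cells were plated and cultured 48 h, then switched to serum-free induction medium. Chemicals (eight half-log concentrations, top 100 uM, 0.5% DMSO) were applied for 48 h. Lysates underwent qRT-PCR for CDKN1A with housekeeping normalization.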

[8] = read-out: Cyclin D1 (CCND1), CCND1 (gene 595); assay: LTEA_HepaRG_CCND1: Life Technologies and Expression Analysis (LTEA) Assay for Cyclin D1 (CCND1) using HepaRG (AID 2283451); details: mRNA level, 48 h; actives raise or lower the signal;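 as to AC50: differentiated human HepaRG liver cells in serum-free induction medium; TaqMan qRT-PCR transcript level normalised to ACTB GAPDH and POLR2A housekeeping genes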
In short: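 Human liver HepaRG line; 48 h dosing, 8 conc. ≤100 uM, 0.5% DMSO; TaqMan qRT-PCR mRNA, 3 housekeeping genes; bidirectional curve fit vs DMSO.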

[9] = read-out: catalase (CAT), CAT (gene 847); assay: LTEA_HepaRG_CAT: Life Technologies and Expression Analysis (LTEA) Assay for catalase (CAT) using HepaRG (AID 2283452); details: mRNA level, 48 h; actives raise or lower the signal;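 as to AC50: TaqMan qRT-PCR signal normalized to ACTB GAPDH and POLR2A housekeeping genes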
In short: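 Expression of CAT was quantified by TaqMan qRT-PCR with ACTB/GAPDH/POLR2A normalization after 48 h chemical exposure of HepaRG. Eight-point half-log series, top 100 uM, in 0.5% DMSO; gain or loss fitted against vehicle.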

[10] = read-out: flavin-containing dimethylaniline monooxygenases 3 (FMO3), FMO3 (gene 2328); assay: LTEA_HepaRG_FMO3: Life Technologies and Expression Analysis (LTEA) Assay for flavin-containing dimethylaniline monooxygenases 3 (FMO3) using HepaRG (AID 2283453); details: mRNA level, 48 h; actives raise or lower the signal;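 as to AC50: differentiated human HepaRG liver cells in serum-free induction medium; FMO3 transcript by TaqMan qRT-PCR normalized to ACTB GAPDH and POLR2A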
In short: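 Eight-point concentration-response in serum-free HepaRG cultures (top 100 uM, 0.5% DMSO, 48 h). Read-out: FMO3 mRNA level normalized to three endogenous control genes, fitted bidirectionally versus vehicle.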

[11] = CEETOX_H295R_11DCORT: CeeTox H295R High-throughput Steroidogenesis Assay for 11-Deoxycortisol (11DCORT) (AID 2283432); details: actives raise or lower the signal
In short: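 H295R cells; 10 uM forskolin prestim 48 h; compound in 0.1% DMSO 48 h; media extracted with MTBE; 11-deoxycortisol by LC-MS/MS, 7-point standard curve; gain/loss vs DMSO baseline; viability by MTT in same wells.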

[12] = CEETOX_H295R_OHPREG: CeeTox H295R High-throughput Steroidogenesis Assay for OH-Pregnenolone (OHPREG) (AID 2283434); details: actives raise or lower the signal
In short: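 Secreted 17alpha-hydroxypregnenolone measured by HPLC-MS/MS after liquid-liquid extraction. Human adrenal H295R cells received 48 h forskolin (10 uM) stimulation before 48 h chemical exposure at 0.1% final DMSO; MTT viability in same wells; bidirectional fit against DMSO.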

[13] = CEETOX_H295R_OHPROG: CeeTox H295R High-throughput Steroidogenesis Assay for OH-Progesterone (OHPROG) (AID 2283435); details: actives raise or lower the signal
In short: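 Human adrenocortical H295R cells, passage 10 or lower, were treated with chemical for 48 h after forskolin priming, and hormone output in the medium was quantified by LC-MS/MS.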

[14] = CEETOX_H295R_CORTIC: CeeTox H295R High-throughput Steroidogenesis Assay for Corticosterone (CORTIC) (AID 2283437); details: actives raise or lower the signal
In short: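 Medium corticosterone was quantified by tandem mass spectrometry following 48 hours of chemical exposure (0.1% DMSO) in human H295R cells previously stimulated 48 hours with 10 uM forskolin. Viability checked by MTT; chemicals diluted and retested when viability fell below 70%.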

[15] = CEETOX_H295R_CORTISOL: CeeTox H295R High-throughput Steroidogenesis Assay for Cortisol (AID 2283438); details: actives raise or lower the signal;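 also: cortisol secreted into medium quantified by LC-MS/MS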
In short: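 Steroidogenesis in H295R, per modified OECD 456: 48 h forskolin (10 uM), then 48 h exposure, 0.1% DMSO. Cortisol by extraction and tandem MS; viability by MTT (570/650 nm); cytotoxic chemicals diluted and re-tested.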

[16] = CEETOX_H295R_DOC: CeeTox H295R High-throughput Steroidogenesis Assay for DOC (AID 2283439); details: actives raise or lower the signal
In short: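 H295R, fsk 10 uM ×48 h pre, cmpd ×48 h (0.1% DMSO). Media → MTBE extr. → LC-MS/MS, DOC. Bidirectional fit vs DMSO; MTT viability same wells, re-test diluted if <70%.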

[17] = CEETOX_H295R_PROG: CeeTox H295R High-throughput Steroidogenesis Assay for Progesterone (PROG) (AID 2283442); details: actives raise or lower the signal;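 as to AC50: human H295R adrenal cells primed with 10 µM forskolin before dosing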
In short: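 Adrenal H295R line, forskolin-stimulated (10 uM, 48 h) before dosing. 48 h exposure, 0.1% DMSO vehicle. Secreted progesterone by reverse-phase HPLC with ESI+ MS/MS quantification; DMSO-normalised bidirectional curve fit.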

[18] = CEETOX_H295R_ESTRADIOL: CeeTox H295R High-throughput Steroidogenesis Assay for Estradiol (AID 2283440); details: actives raise or lower the signal;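 also: estradiol secreted into medium quantified by LC-MS/MS after dansyl derivatisation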
In short: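 Following OECD 456 with minor changes, H295R cells received 10 uM forskolin for 48 h and then test chemical for 48 h. Hormone output was read by HPLC-MS/MS, with cytotoxic concentrations diluted until MTT viability reached ≥70%.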

[19] = CEETOX_H295R_ESTRONE: CeeTox H295R High-throughput Steroidogenesis Assay for Estrone (AID 2283441); details: actives raise or lower the signal;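 also: estrone secreted into medium measured by LC-MS/MS after dansyl derivatization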
In short: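 Forskolin-stimulated H295R cells are treated 48 h with chemical, and estrone in the medium is measured by LC-MS/MS. Activity is fitted in both directions relative to DMSO controls, with chemicals diluted until MTT viability reaches at least 70%.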

Fatty acid synthase (Homo sapiens), sequence (P49327 whole entry, looked up): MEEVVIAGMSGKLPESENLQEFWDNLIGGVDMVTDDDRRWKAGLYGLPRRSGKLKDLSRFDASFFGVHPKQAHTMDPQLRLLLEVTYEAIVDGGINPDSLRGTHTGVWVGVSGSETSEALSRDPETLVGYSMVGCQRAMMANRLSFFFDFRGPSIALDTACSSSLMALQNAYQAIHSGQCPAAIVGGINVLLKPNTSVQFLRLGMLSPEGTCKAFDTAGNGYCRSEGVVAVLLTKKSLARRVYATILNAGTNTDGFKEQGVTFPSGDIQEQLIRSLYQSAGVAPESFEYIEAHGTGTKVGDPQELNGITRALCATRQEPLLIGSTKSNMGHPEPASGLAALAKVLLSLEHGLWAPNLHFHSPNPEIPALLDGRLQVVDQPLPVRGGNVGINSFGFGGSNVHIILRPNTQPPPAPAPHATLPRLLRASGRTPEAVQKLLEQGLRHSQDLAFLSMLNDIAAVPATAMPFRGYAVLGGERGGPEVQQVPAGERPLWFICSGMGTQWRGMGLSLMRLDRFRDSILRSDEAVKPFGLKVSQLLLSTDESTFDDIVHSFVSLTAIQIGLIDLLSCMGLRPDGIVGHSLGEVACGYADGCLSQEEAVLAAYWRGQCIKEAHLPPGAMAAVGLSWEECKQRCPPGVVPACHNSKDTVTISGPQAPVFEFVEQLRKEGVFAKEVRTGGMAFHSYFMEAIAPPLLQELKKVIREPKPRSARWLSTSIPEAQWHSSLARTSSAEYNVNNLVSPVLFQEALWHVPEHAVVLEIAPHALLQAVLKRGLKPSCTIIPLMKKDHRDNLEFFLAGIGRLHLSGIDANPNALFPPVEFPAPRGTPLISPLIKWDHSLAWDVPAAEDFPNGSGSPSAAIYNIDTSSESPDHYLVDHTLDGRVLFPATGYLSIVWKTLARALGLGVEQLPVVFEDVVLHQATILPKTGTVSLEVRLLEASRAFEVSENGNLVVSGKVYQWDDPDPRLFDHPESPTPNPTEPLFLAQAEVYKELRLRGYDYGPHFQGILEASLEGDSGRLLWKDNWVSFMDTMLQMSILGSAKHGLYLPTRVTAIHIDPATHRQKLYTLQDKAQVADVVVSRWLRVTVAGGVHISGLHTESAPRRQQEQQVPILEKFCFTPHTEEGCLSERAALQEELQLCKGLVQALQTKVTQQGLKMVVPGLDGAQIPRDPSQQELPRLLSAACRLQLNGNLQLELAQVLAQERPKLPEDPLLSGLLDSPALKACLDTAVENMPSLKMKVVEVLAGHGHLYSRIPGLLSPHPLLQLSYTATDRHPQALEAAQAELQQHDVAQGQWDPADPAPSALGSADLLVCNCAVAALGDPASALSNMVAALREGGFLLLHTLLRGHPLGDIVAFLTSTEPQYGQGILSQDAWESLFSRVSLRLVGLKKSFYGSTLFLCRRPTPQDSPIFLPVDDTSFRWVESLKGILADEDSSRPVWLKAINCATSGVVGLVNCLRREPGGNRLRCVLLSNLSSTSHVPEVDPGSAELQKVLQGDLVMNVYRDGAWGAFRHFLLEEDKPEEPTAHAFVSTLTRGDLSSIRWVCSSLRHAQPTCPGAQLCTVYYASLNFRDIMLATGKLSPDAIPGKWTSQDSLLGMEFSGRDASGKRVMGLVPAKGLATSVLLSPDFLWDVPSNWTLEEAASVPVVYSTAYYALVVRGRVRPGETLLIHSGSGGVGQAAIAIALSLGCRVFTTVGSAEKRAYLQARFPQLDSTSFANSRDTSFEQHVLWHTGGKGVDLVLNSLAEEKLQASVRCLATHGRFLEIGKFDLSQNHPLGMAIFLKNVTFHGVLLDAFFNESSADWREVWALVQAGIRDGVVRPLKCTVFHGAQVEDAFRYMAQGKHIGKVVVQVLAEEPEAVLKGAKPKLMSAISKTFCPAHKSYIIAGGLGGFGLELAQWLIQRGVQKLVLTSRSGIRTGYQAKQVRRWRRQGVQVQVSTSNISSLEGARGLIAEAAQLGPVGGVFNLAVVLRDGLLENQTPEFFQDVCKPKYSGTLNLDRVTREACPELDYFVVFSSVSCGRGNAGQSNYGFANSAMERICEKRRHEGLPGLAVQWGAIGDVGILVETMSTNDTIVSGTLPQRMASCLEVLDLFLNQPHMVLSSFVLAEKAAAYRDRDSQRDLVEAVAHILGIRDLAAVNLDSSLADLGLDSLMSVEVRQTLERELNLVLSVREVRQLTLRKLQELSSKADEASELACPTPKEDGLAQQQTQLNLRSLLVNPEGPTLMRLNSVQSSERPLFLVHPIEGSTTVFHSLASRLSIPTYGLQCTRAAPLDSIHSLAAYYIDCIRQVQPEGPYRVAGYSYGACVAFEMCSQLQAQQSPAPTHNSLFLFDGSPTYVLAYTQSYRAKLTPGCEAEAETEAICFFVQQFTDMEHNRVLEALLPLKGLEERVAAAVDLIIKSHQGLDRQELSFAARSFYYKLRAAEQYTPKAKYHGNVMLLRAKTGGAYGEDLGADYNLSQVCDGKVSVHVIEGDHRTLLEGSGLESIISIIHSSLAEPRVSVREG

With `CC(C)c1cccc(C(C)C)c1` the outcome [1] was “inactive”, the outcome [2] was “inactive” and the outcome [3] was “inactive”. For the same compound, the outcome [4] was “inactive”, the outcome [5] was “inactive” and the outcome [6] was “inactive”. For the same compound, the outcome [7] was “inactive”, the outcome [8] was “inactive” and the outcome [9] was “inactive”. For the same compound, the outcome [10] was “inactive”.
With `Nc1nc(Cl)nc2c1ncn2[C@H]1C[C@H](O)[C@@H](CO)O1` the AC50 [1] was 46.7 µM (active) and 44.1 µM (active), the outcome [11] was “inactive” and the AC50 [12] was 6.46 µM (active). The outcome [13] was “inactive”, the AC50 [14] was 5.64 µM (active) and the outcome [15] was “inactive”. The AC50 [16] was 0.201 µM (active), the AC50 [17] was 0.128 µM (active) and the AC50 [4] was 0.209 µM (active). For the same compound, the AC50 [5] was 1.59 µM (active), the outcome [6] was “inactive” and the AC50 [7] was 0.168 µM (active). The AC50 [8] was 3.49 µM (active), the AC50 [9] was 0.887 µM (active) and the AC50 [10] was 2.05 µM (active).
With `CN(C)C(=O)NC1(c2ccccc2)CCN(CCC[C@]2(c3ccc(Cl)c(Cl)c3)CCCN(C(=O)c3ccccc3)C2)CC1` the outcome [1] was “inactive”, the outcome [2] was “inactive” and the outcome [3] was “inactive”. For the same compound, the outcome [11] was “inactive”, the outcome [12] was “inactive” and the outcome [13] was “inactive”. The outcome [14] was “inactive”, the outcome [15] was “inactive” and the outcome [16] was “inactive”. For the same compound, the outcome [18] was “inactive”, the outcome [19] was “inactive” and the outcome [17] was “inactive”. For the same compound, the outcome [4] was “inactive”, the AC50 [5] was 16.5 µM (active) and the outcome [6] was “inactive”. For the same compound, the AC50 [7] was 18.4 µM (active), the AC50 [8] was 22.7 µM (active) and the AC50 [9] was 18.8 µM (active). For the same compound, the AC50 [10] was 18.8 µM (active).
In the case of `Cc1occc(=O)c1O`, the outcome [1] is reported as “inactive”, the outcome [2] is reported as “inactive” and the outcome [3] is reported as “inactive”. The outcome [4] was “inactive”, the outcome [5] was “inactive” and the outcome [6] was “inactive”. For the same compound, the outcome [7] was “inactive”, the outcome [8] was “inactive” and the outcome [9] was “inactive”. The outcome [10] was “inactive”.
With `CC(=O)CC(c1ccccc1)c1c(O)c2ccccc2oc1=O` (configuration not stated) the outcome [1] was “inactive”, the outcome [4] was “inactive” and the AC50 [5] was 13.4 µM (active). For the same compound, the outcome [6] was “inactive”, the outcome [7] was “inactive” and the outcome [8] was “inactive”. For the same compound, the outcome [9] was “inactive” and the outcome [10] was “inactive”.
With `CC(=O)S[C@H](C(=O)N[C@H]1Cc2ccccc2[C@H]2CCC[C@@H](C(=O)O)N2C1=O)C(C)C` the outcome [1] was “inactive”, the outcome [2] was “inactive” and the outcome [3] was “inactive”. The outcome [4] was “inactive”, the outcome [5] was “inactive” and the outcome [6] was “inactive”. For the same compound, the outcome [7] was “inactive”, the outcome [8] was “inactive” and the outcome [9] was “inactive”. The outcome [10] was “inactive”.
